Experimental data from PubChem BioAssay (NCATS).
Where “and” joins values, the source holds several entries; their conditions need not be identical. Identical values can stand only once. Results filed as inconclusive are left out. A call without a number means that no potency is given here. Where a structure was tested more than once in an assay, its records may differ in their call. Calls of active or inactive are those of the source. Calls follow the shape of the dose curve; as a rule, active = well fitted curve in the direction sought with a large enough effect; inconclusive = small, poorly fitted or top-dose-only effect, or another doubt; inactive = no such curve, though single readings can be large; an effect the other way counts as inactive or inconclusive.

Experiments:
[1] = qHTS for Inhibitors of Plasmodium falciparum (DD2) proliferation (AID 504314);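 as to activity, negative = inhibition: parasite DNA measured by SYBR Green fluorescence after red cell lysis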
Summary of the method: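 Erythrocytes infected with P. falciparum (0.3% parasitemia, 2.5% hematocrit final) were incubated with compounds for 72 h at 37C, 5% CO2. Parasite DNA was detected by SYBR Green I fluorescence after saponin/Triton lysis, normalized to artemisinin (0.29 uM) and DMSO controls.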

[2] = qHTS for Inhibitors of Plasmodium falciparum (GB4) proliferation (AID 504315); also: nearly all actives have a fitted effect of over 50% in size
Summary of the method: (§1)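 Erythrocytes infected with P. falciparum line (0.3% parasitemia, 2.5% hematocrit final) incubated with compounds 72 h at 37 °C, 5% CO2; SYBR Green lysis buffer added, fluorescence read next day. Normalized to 0.29 uM artemisinin and DMSO.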

[3] = qHTS for Inhibitors of Plasmodium falciparum (7G8) proliferation (AID 504316); also: nearly all actives have a fitted effect of over 65% in size
Summary of the method: as §1

[4] = qHTS for Inhibitors of Plasmodium falciparum (HB3) proliferation (AID 504318); also: nearly all actives have a fitted effect of over 60% in size
Summary of the method: as §1

[5] = qHTS for Inhibitors of Plasmodium falciparum (CP250) proliferation (AID 504320)
Summary of the method: as §1
Potency is read from the fitted curve at half-maximal effect.

Row | SMILES | Potency [1] | Potency [2] | Potency [3] | Potency [4] | Potency [5] | activity, negative = inhibition [1]
1 | C=C(C)C(O)C=Cc1ccc(Br)cc1 (configuration not stated) | inactive | inactive | inactive | inactive | inactive | –
2 | CCN1C(=O)[C@@H]2[C@H]3[C@H](O)[C@H](O)CC(=NO[C@H](C)CN4CCCc5nc(C)c(C)cc54)[C@@H]3CC[C@H]2C1=O | inactive | inactive | inactive | inactive | inactive | –
3 | c1ccc(CCc2nc(-c3ccccc3)oc2Nc2ccc3ccccc3c2)cc1 | inactive | inactive | inactive | inactive | inactive | –
4 | COC(=O)C1=C(C(=O)OC)[C@@H]2N(C)c3ccccc3[C@@]23C[C@@H](C(=O)OC)N(C(=O)c2ccc(Br)cc2)C3=N1 | inactive | inactive | inactive | inactive | inactive | –
5 | CCC(=O)C[C@@H](NC(=O)OC)c1ccccc1 | inactive | inactive | inactive | inactive | inactive | –
6 | OC[C@H]1O[C@H](C#Cc2ccccc2)C=C[C@@H]1O | inactive | inactive | inactive | inactive | inactive | –
7 | COC(=O)CCCC1=CC2=C(c3ccccc3)C(=O)C(C)(OC(=O)C3CCCC3)C(=O)C2=CN1c1ccccc1 (configuration not stated) | inactive | inactive | inactive | inactive | inactive | –
8 | C=CC[C@](C)(Nc1ccc(OC)cc1)C(=O)OCC | inactive | inactive | inactive | inactive | inactive | –
9 | CCCCCCCC=CC1=CC2(C)CC1(C)C(CCCCCCC)CC2=O (configuration not stated) | inactive | inactive | inactive | inactive | inactive | –
10 | CC(=O)OC[C@H]1O[C@@H](ON=C2C[C@@H](O)[C@@H](O)[C@@H]3[C@H]4C(=O)N(Cc5ccccc5)C(=O)[C@@H]4CC[C@@H]23)[C@H](OC(C)=O)[C@@H](OC(C)=O)[C@H]1OC(C)=O | inactive | inactive | inactive | inactive | inactive | –
11 | COC(=O)N[C@H](C(C(=O)OC)=C(C)NCc1ccccc1)c1ccc(Cl)cc1 | inactive | inactive | inactive | inactive | inactive | –
12 | COC(=O)C1=C(C)C(=O)[C@]2(O)c3ccccc3N(C)[C@]12C | inactive | inactive | – | inactive | inactive | –
13 | COC(=O)CC=C[C@@H](C)[C@H](O)c1ccccc1Br | inactive | – | – | 1900 nM (active) | – | –
14 | CCN1C(=O)N[C@@H](CCc2ccccc2)[C@H](C(C)=O)[C@H]1C | inactive | inactive | inactive | inactive | inactive | –
15 | COC(=O)NC(c1ccccc1)C1(C(=O)OC)C(=O)Cc2ccccc21 (configuration not stated) | inactive | – | inactive | inactive | inactive | –
16 | O=C1[C@@H]2[C@H]3[C@H](O)[C@H](O)CC(=NOC[C@@H](O)COCc4ccco4)[C@@H]3CC[C@H]2C(=O)N1C[C@@H]1CCCO1 | – | inactive | inactive | inactive | inactive | –
17 | COC(=O)C1(C(=O)OC)Cc2conc2[C@@H]1c1ccccc1 | inactive | inactive | inactive | inactive | inactive | –
18 | COc1ccc2c(c1)O[C@H](c1ccc3c(c1)OCO3)[C@@H](OC(=O)NCCOc1ccccc1)C2=O | inactive | inactive | inactive | inactive | inactive | –
19 | CCN1C(=O)N[C@@H](c2ccccc2)[C@H](C(=O)OC)[C@H]1C | inactive | inactive | inactive | inactive | inactive | –
20 | COc1ccc(-c2nc3c(c4c2C[C@H](c2ccccc2)OC4)CN(S(=O)(=O)c2ccc(NC(C)=O)cc2)CC3)c(C)c1 | – | inactive | – | – | inactive | -0.765% [at 1.12 µM] (inactive)
21 | C#CC[C@@]1(C(=O)OC)C=C[C@@H](C)[C@H](c2ccccc2Br)N1C(=O)C(F)(F)F | inactive | inactive | inactive | inactive | inactive | –
22 | CC(C)CON=C1C[C@@H](O)[C@@H](O)[C@@H]2[C@H]3C(=O)N([C@@H](C)c4ccccc4)C(=O)[C@@H]3CC[C@H]12 | inactive | inactive | inactive | – | inactive | –
23 | CC(=O)OC[C@H]1O[C@H](C#Cc2ccccc2)C=C[C@H]1O | inactive | inactive | inactive | – | inactive | –
24 | CCCCCCC#C[C@@H]1C=C[C@H](OC(=O)OCC)[C@@H](COC(=O)OCC)O1 | inactive | inactive | inactive | inactive | inactive | –
25 | CC(=O)OC[C@H]1O[C@H](CCON=C(C)CCC(=O)OC[C@H]2O[C@H](C#Cc3ccccc3)C=C[C@H]2Oc2ccc(C)cc2)C=C[C@H]1OC(C)=O | inactive | inactive | inactive | inactive | inactive | –
26 | COC(=O)C[C@H]1c2ccccc2[C@@H]2C(=C[C@@H](C)[C@H]3C(=O)NC(=O)[C@H]32)N1C(=O)OC | inactive | inactive | inactive | inactive | inactive | –
27 | CCCCc1cc2c(cn1)=C(OC(=O)C1CCCC1)C(C)(OC(=O)CC)C(=O)C=2 (configuration not stated) | – | 1900 nM (active) | 1.51 µM (active) and 1.69 µM (active) | inactive | – | –
28 | COC(=O)CC=C[C@@H](C)[C@H](OC)c1ccccc1Br | inactive and 1.5 µM (active) | inactive and 1.51 µM (active) | inactive and 1.9 µM (active) | inactive and 1.9 µM (active) | inactive and 1.35 µM (active) | –
29 | N#CCCCS(=O)(=O)c1nnnn1-c1ccccc1 | inactive | inactive | – | inactive | inactive | –
